Among all 5,500 compounds or so, about 2,000 (36%) were called active. About 18% were inconclusive and are not listed. Cut-off read from the data, not from the text of the source: active = normalized growth mostly below about 0.91 (no sharp cut-off); inconclusive = no clear call, values can overlap the other calls; inactive = mostly above about 0.92. The list shows a part of the results.
Experiment: chemical genetic growth profiling, strain panel (AID 1159580);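 note: tested at 20 µM; growth read once vehicle control cultures reached saturation at 30 °C; 1 = growth at the plate median or of vehicle wells; lower values mean less growth of the strain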
Details: growth OD
[1] = S. cerevisiae deletion strains, locus YJR075W, strain HOC1, stronger effect = lower value
[2] = S. cerevisiae deletion strains, locus YMR307W, strain GAS1, stronger effect = lower value
[3] = S. cerevisiae deletion strains, locus YDL101C, strain DUN1, stronger effect = lower value
[4] = S. cerevisiae deletion strains, locus YHR030C, strain SLT2, stronger effect = lower value
[5] = S. cerevisiae deletion strains, locus YJL095W, strain BCK1, stronger effect = lower value
[6] = S. cerevisiae deletion strains, locus YOR061W, strain CKA2, stronger effect = lower value

Measured: normalized growth

O=[N+]([O-])c1ccc(CSc2ncnc3c2ncn3[C@@H]2O[C@H](CO)[C@H](O)C2O)cc1 (stereo partly drawn)
inactive: S. cerevisiae deletion strains, locus YAL013W, strain DEP1, stronger effect = lower value 1.01 | S. cerevisiae deletion strains, locus YAL040C, strain CLN3, stronger effect = lower value 1.01 | S. cerevisiae deletion strains, locus YCL061C, strain MRC1 (second series), stronger effect = lower value 1.01 | S. cerevisiae deletion strains, locus YDR363W, strain ESC2, stronger effect = lower value 1.01 | S. cerevisiae deletion strains, locus YER002W, strain NOP16, stronger effect = lower value 0.997 | [1] 1.01 | [2] 0.996 | S. cerevisiae deletion strains, locus YNL175C, strain NOP13, stronger effect = lower value 1.01 | S. cerevisiae deletion strains, locus YNL197C, strain WHI3, stronger effect = lower value 1.01 | S. cerevisiae deletion strains, locus YNL224C, strain SQS1, stronger effect = lower value 1 | S. cerevisiae deletion strains, locus YNL322C, strain KRE1, stronger effect = lower value 1.01 | S. cerevisiae deletion strains, locus YOR083W, strain WHI5 (second series), stronger effect = lower value 0.992 | S. cerevisiae deletion strains, locus YPL055C, strain LGE1, stronger effect = lower value 1.01 | S. cerevisiae deletion strains, locus YPL241C, strain CIN2, stronger effect = lower value 1.01

CC1(C)C(O)CC(O)C2(C)C1CC(=O)C1(C)C2CCC2(C)C(C(=O)O)OC(=O)C3OC321 (stereo not drawn)
inactive: S. cerevisiae deletion strains, locus YBR021W, strain FUR4, stronger effect = lower value 1.01 | S. cerevisiae deletion strains, locus YBR229C, strain ROT2, stronger effect = lower value 1.01 | S. cerevisiae deletion strains, locus YCL029C, strain bik1, stronger effect = lower value 0.996 | S. cerevisiae deletion strains, locus YDL035C, strain GPR1, stronger effect = lower value 1.01 | S. cerevisiae deletion strains, locus YDL074C, strain BRE1, stronger effect = lower value 1 | [3] 1.01 | S. cerevisiae deletion strains, locus YDL185W, strain tfp1, stronger effect = lower value 0.984 | S. cerevisiae deletion strains, locus YDL192W, strain arf1, stronger effect = lower value 1 | S. cerevisiae deletion strains, locus YDR101C, strain arx1, stronger effect = lower value 1 | S. cerevisiae deletion strains, locus YDR150W, strain NUM1, stronger effect = lower value 1.02 | S. cerevisiae deletion strains, locus YDR162C, strain NBP2, stronger effect = lower value 1.03 | S. cerevisiae deletion strains, locus YDR318W, strain mcm21, stronger effect = lower value 1 | S. cerevisiae deletion strains, locus YDR388W, stronger effect = lower value 1 | S. cerevisiae deletion strains, locus YDR502C, strain sam2, stronger effect = lower value 1.02 | S. cerevisiae deletion strains, locus YEL061C, strain CIN8, stronger effect = lower value 1 | S. cerevisiae deletion strains, locus YER110C, stronger effect = lower value 0.995 | S. cerevisiae deletion strains, locus YER155C, strain BEM2, stronger effect = lower value 1.01 | S. cerevisiae deletion strains, locus YER167W, strain BCK2, stronger effect = lower value 1.01 | S. cerevisiae deletion strains, locus YGL078C, strain dbp3, stronger effect = lower value 0.996 | S. cerevisiae deletion strains, locus YGL086W, strain mad1, stronger effect = lower value 1.01 | S. cerevisiae deletion strains, locus YGL248W, strain PDE1, stronger effect = lower value 1.01 | S. cerevisiae deletion strains, locus YGR135W, strain pre9, stronger effect = lower value 1.01 | S. cerevisiae deletion strains, locus YGR229C, strain SMI1, stronger effect = lower value 1.01 | S. cerevisiae deletion strains, locus YGR252W, strain gcn5, stronger effect = lower value 0.974 | [4] 1.01 | S. cerevisiae deletion strains, locus YHR079C, strain IRE1 (second series), stronger effect = lower value 0.994 | S. cerevisiae deletion strains, locus YHR094C, strain hxt1, stronger effect = lower value 1.01 | S. cerevisiae deletion strains, locus YHR129C, strain ARP1, stronger effect = lower value 1.01 | S. cerevisiae deletion strains, locus YHR200W, strain rpn10, stronger effect = lower value 1 | S. cerevisiae deletion strains, locus YIL066C, strain RNR3, stronger effect = lower value 1.02 | S. cerevisiae deletion strains, locus YIL073C, strain SPO22, stronger effect = lower value 1.03 | S. cerevisiae deletion strains, locus YIL125W, strain kgd1, stronger effect = lower value 0.994 | S. cerevisiae deletion strains, locus YIR030C, strain dcg1, stronger effect = lower value 0.999 | [5] 1.02 | S. cerevisiae deletion strains, locus YJL134W, strain LCB3, stronger effect = lower value 1.01 | S. cerevisiae deletion strains, locus YJL168C, strain set2, stronger effect = lower value 0.985 | S. cerevisiae deletion strains, locus YJL187C, strain SWE1 (second series), stronger effect = lower value 1.01 | S. cerevisiae deletion strains, locus YJR043C, strain POL32, stronger effect = lower value 1.02 | [1] 1.01 | S. cerevisiae deletion strains, locus YKL009W, strain mrt4, stronger effect = lower value 0.986 | S. cerevisiae deletion strains, locus YKL068W, stronger effect = lower value 1 | S. cerevisiae deletion strains, locus YKL085W, strain MDH1 (second series), stronger effect = lower value 1 | S. cerevisiae deletion strains, locus YKL085W, strain MDH1, stronger effect = lower value 1 | S. cerevisiae deletion strains, locus YKR001C, strain vps1, stronger effect = lower value 0.99 | S. cerevisiae deletion strains, locus YLR039C, strain RIC1, stronger effect = lower value 1.03 | S. cerevisiae deletion strains, locus YLR058C, strain SHM2, stronger effect = lower value 1.01 | S. cerevisiae deletion strains, locus YLR102C, strain apc9, stronger effect = lower value 0.998 | S. cerevisiae deletion strains, locus YLR262C, strain YPT6, stronger effect = lower value 1 | S. cerevisiae deletion strains, locus YLR268W, strain sec22, stronger effect = lower value 1.01 | S. cerevisiae deletion strains, locus YLR330W, strain CHS5, stronger effect = lower value 1.01 | S. cerevisiae deletion strains, locus YLR342W, strain FKS1 (second series), stronger effect = lower value 1 | S. cerevisiae deletion strains, locus YLR371W, strain rom2, stronger effect = lower value 1.01 | S. cerevisiae deletion strains, locus YLR418C, strain cdc73, stronger effect = lower value 1 | S. cerevisiae deletion strains, locus YML016C, strain PPZ1, stronger effect = lower value 1.01 | S. cerevisiae deletion strains, locus YML032C, strain rad52, stronger effect = lower value 1.01 | S. cerevisiae deletion strains, locus YML124C, strain tub3, stronger effect = lower value 1 | S. cerevisiae deletion strains, locus YMR078C, strain ctf18, stronger effect = lower value 0.984 | S. cerevisiae deletion strains, locus YMR223W, strain ubp8, stronger effect = lower value 1.01 | S. cerevisiae deletion strains, locus YMR263W, strain SAP30, stronger effect = lower value 1.01 | [2] 0.99 | S. cerevisiae deletion strains, locus YNL067W, strain RPL9B, stronger effect = lower value 1.02 | S. cerevisiae deletion strains, locus YNL128W, strain TEP1, stronger effect = lower value 1.02 | S. cerevisiae deletion strains, locus YNL153C, strain GIM3, stronger effect = lower value 1.01 | S. cerevisiae deletion strains, locus YNL233W, strain BNI4, stronger effect = lower value 1 | S. cerevisiae deletion strains, locus YNL250W, strain rad50, stronger effect = lower value 0.999 | S. cerevisiae deletion strains, locus YNL271C, strain bni1, stronger effect = lower value 0.993 | S. cerevisiae deletion strains, locus YNL298W, strain CLA4, stronger effect = lower value 1.01 | S. cerevisiae deletion strains, locus YNL307C, strain MCK1, stronger effect = lower value 1 | S. cerevisiae deletion strains, locus YNR052C, strain pop2, stronger effect = lower value 0.994 | S. cerevisiae deletion strains, locus YOL012C, strain htz1 0.868 | S. cerevisiae deletion strains, locus YOL147C, strain pex11, stronger effect = lower value 0.993 | [6] 1.01 | S. cerevisiae deletion strains, locus YOR069W, strain VPS5, stronger effect = lower value 1.01 | S. cerevisiae deletion strains, locus YOR136W, strain idh2, stronger effect = lower value 0.997 | S. cerevisiae deletion strains, locus YOR144C, strain elg1, stronger effect = lower value 0.992 | S. cerevisiae deletion strains, locus YOR184W, strain ser1, stronger effect = lower value 1.03 | S. cerevisiae deletion strains, locus YOR316C, strain cot1, stronger effect = lower value 0.995 | S. cerevisiae deletion strains, locus YPR119W, strain clb2, stronger effect = lower value 0.989 | S. cerevisiae deletion strains, locus YPR141C, strain kar3, stronger effect = lower value 0.999 | S. cerevisiae deletion strains, locus YPR163C, strain tif3, stronger effect = lower value 1.01 | S. cerevisiae deletion strains, locus YPR167C, strain met16, stronger effect = lower value 0.997 | S. cerevisiae deletion strains, strain wtn01, stronger effect = lower value 0.981 | S. cerevisiae strains, strain wild type, stronger effect = lower value 1.01

CC(C)c1ccc(N2C=Nc3ccc(C(C)C)cc3C2)cc1
inactive: S. cerevisiae deletion strains, locus YAR019C, strain CDC15, stronger effect = lower value 0.998 | S. cerevisiae deletion strains, locus YBL105C, strain PKC1, stronger effect = lower value 0.995 | S. cerevisiae deletion strains, locus YBR135W, strain CKS1, stronger effect = lower value 0.997 | S. cerevisiae deletion strains, locus YBR136W, strain MEC1, stronger effect = lower value 0.995 | S. cerevisiae deletion strains, locus YBR160W, strain CDC28, stronger effect = lower value 1 | S. cerevisiae deletion strains, locus YDL017W, strain CDC7, stronger effect = lower value 1 | S. cerevisiae deletion strains, locus YDL028C, strain MPS1, stronger effect = lower value 1.01 | [3] 1 | S. cerevisiae deletion strains, locus YDL108W, strain KIN28, stronger effect = lower value 0.993 | S. cerevisiae deletion strains, locus YDL132W, strain cdc53, stronger effect = lower value 0.995 | S. cerevisiae deletion strains, locus YDL214C, strain PRR2, stronger effect = lower value 0.971 | S. cerevisiae deletion strains, locus YDR052C, strain DBF4, stronger effect = lower value 1 | S. cerevisiae deletion strains, locus YDR054C, strain cdc34, stronger effect = lower value 0.992 | S. cerevisiae deletion strains, locus YDR226W, strain ADK1, stronger effect = lower value 0.984 | S. cerevisiae deletion strains, locus YDR477W, strain SNF1, stronger effect = lower value 0.97 | S. cerevisiae deletion strains, locus YER123W, strain YCK3, stronger effect = lower value 0.934 | S. cerevisiae deletion strains, locus YER133W, strain GLC7, stronger effect = lower value 0.968 | S. cerevisiae deletion strains, locus YFL009W, strain cdc4, stronger effect = lower value 1 | S. cerevisiae deletion strains, locus YFL029C, strain CAK1, stronger effect = lower value 1 | S. cerevisiae deletion strains, locus YFR003C, strain YPI1, stronger effect = lower value 1 | S. cerevisiae deletion strains, locus YFR019W, strain FAB1, stronger effect = lower value 0.942 | S. cerevisiae deletion strains, locus YFR028C, strain CDC14, stronger effect = lower value 0.987 | S. cerevisiae deletion strains, locus YGR040W, strain KSS1, stronger effect = lower value 0.973 | S. cerevisiae deletion strains, locus YGR052W, strain FMP48, stronger effect = lower value 1.09 | S. cerevisiae deletion strains, locus YGR092W, strain DBF2, stronger effect = lower value 1.01 | [4] 0.898 | S. cerevisiae deletion strains, locus YHR079C, strain IRE1, stronger effect = lower value 0.988 | S. cerevisiae deletion strains, locus YHR082C, strain KSP1, stronger effect = lower value 1.04 | S. cerevisiae deletion strains, locus YHR205W, strain SCH9, stronger effect = lower value 0.975 | S. cerevisiae deletion strains, locus YIL147C, strain SLN1, stronger effect = lower value 1 | [5] 0.953 | S. cerevisiae deletion strains, locus YJL128C, strain PBS2, stronger effect = lower value 0.982 | S. cerevisiae deletion strains, locus YJL157C, strain FAR1, stronger effect = lower value 0.995 | S. cerevisiae deletion strains, locus YJR016C, strain ILV3, stronger effect = lower value 1 | S. cerevisiae deletion strains, locus YJR066W, strain TOR1 (second series), stronger effect = lower value 0.972 | S. cerevisiae deletion strains, locus YJR066W, strain TOR1, stronger effect = lower value 1 | S. cerevisiae deletion strains, locus YKL048C, strain ELM1, stronger effect = lower value 0.995 | S. cerevisiae deletion strains, locus YKL067W, strain YNK1, stronger effect = lower value 0.963 | S. cerevisiae deletion strains, locus YKL101W, strain HSL1, stronger effect = lower value 0.978 | S. cerevisiae deletion strains, locus YKL193C, strain SDS22, stronger effect = lower value 0.997 | S. cerevisiae deletion strains, locus YKL203C, strain TOR2, stronger effect = lower value 1.02 | S. cerevisiae deletion strains, locus YLR113W, strain HOG1, stronger effect = lower value 0.97 | S. cerevisiae deletion strains, locus YLR133W, strain CKI1, stronger effect = lower value 0.98 | S. cerevisiae deletion strains, locus YLR403W, strain SFP1, stronger effect = lower value 0.988 | S. cerevisiae deletion strains, locus YML070W, strain DAK1, stronger effect = lower value 0.96 | S. cerevisiae deletion strains, locus YMR001C, strain CDC5, stronger effect = lower value 1 | S. cerevisiae deletion strains, locus YMR205C, strain PFK2 (second series), stronger effect = lower value 0.972 | S. cerevisiae deletion strains, locus YMR277W, strain FCP1, stronger effect = lower value 0.989 | S. cerevisiae deletion strains, locus YNL006W, strain LST8, stronger effect = lower value 1.01 | S. cerevisiae deletion strains, locus YNL020C, strain ARK1, stronger effect = lower value 0.987 | S. cerevisiae deletion strains, locus YNL161W, strain CBK1, stronger effect = lower value 1 | S. cerevisiae deletion strains, locus YNL183C, strain NPR1, stronger effect = lower value 0.968 | S. cerevisiae deletion strains, locus YNL207W, strain RIO2, stronger effect = lower value 1.01 | S. cerevisiae deletion strains, locus YNL222W, strain SSU72, stronger effect = lower value 1 | S. cerevisiae deletion strains, locus YNL307C, strain MCK1 (second series), stronger effect = lower value 0.957 | S. cerevisiae deletion strains, locus YOL078W, strain AVO1, stronger effect = lower value 1 | S. cerevisiae deletion strains, locus YOL136C, strain PFK27, stronger effect = lower value 0.964 | [6] 0.999 | S. cerevisiae deletion strains, locus YOR119C, strain RIO1, stronger effect = lower value 1.08 | S. cerevisiae deletion strains, locus YOR231W, strain MKK1, stronger effect = lower value 0.99 | S. cerevisiae deletion strains, locus YOR329C, strain SCD5, stronger effect = lower value 0.998 | S. cerevisiae deletion strains, locus YPL031C, strain PHO85, stronger effect = lower value 0.973 | S. cerevisiae deletion strains, locus YPL153C, strain RAD53, stronger effect = lower value 0.983 | S. cerevisiae deletion strains, locus YPL204W, strain HRR25, stronger effect = lower value 0.949 | S. cerevisiae deletion strains, locus YPL209C, strain IPL1, stronger effect = lower value 1 | S. cerevisiae deletion strains, locus YPL256C, strain CLN2, stronger effect = lower value 0.97 | S. cerevisiae deletion strains, locus YPR025C, strain CCL1, stronger effect = lower value 1 | S. cerevisiae deletion strains, locus YPR106W, strain ISR1, stronger effect = lower value 0.998 | S. cerevisiae deletion strains, locus YPR111W, strain DBF20, stronger effect = lower value 0.985 | S. cerevisiae deletion strains, strain NNK1, stronger effect = lower value 1.01 | S. cerevisiae deletion strains, strain TSCII, stronger effect = lower value 1.01
